# Reference: PubChem BioAssay (NCATS)
# Values without a mark were called inactive. Results filed as inconclusive are left out. A call without a number means that no potency is given here. Active and inactive are the calls of the source. Calls follow the shape of the dose curve; as a rule, active = well fitted curve in the direction sought with a large enough effect; inconclusive = small, poorly fitted or top-dose-only effect, or another doubt; inactive = no such curve, though single readings can be large; an effect the other way counts as inactive or inconclusive.
# Experiments:
# [1] = molecular target: Glutathione peroxidase 1 (Homo sapiens) (UniProt P07203); assay: Primary qHTS Assay for Inhibitors of Recombinant Selenoprotein Glutathione Peroxidase 1 (GPX1) (AID 1845191); also: nearly all actives have a fitted effect of over 65% in size
# How it was run: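 Recombinant GPX1 (10 nM final) was preincubated with compound for 30 min at room temperature, then reacted with 1 mM GSH, 0.5 mM CHP, 0.5 mM NADPH and 100 nM glutathione reductase; NADPH fluorescence (340/450 nm) was read at 0 and 15 min.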
# [2] = molecular target: Phospholipid hydroperoxide glutathione peroxidase GPX4 (Homo sapiens) (UniProt P36969); assay: Primary qHTS Assay for Inhibitors of Recombinant Selenoprotein Glutathione Peroxidase 4 (GPX4) (AID 1845192); also: nearly all actives have a fitted effect of over 65% in size
# How it was run: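 GR-coupled readout: 100 nM GR, 1 mM GSH, 0.5 mM NADPH; NADPH fluorescence (ex 340/em 450 nm) read at t=0 and after 15 min RT. GPX4 200 nM, preincubated 30 min with compound; substrate 0.5 mM CHP.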
# [3] = molecular target: Luciferin 4-monooxygenase (Photinus pyralis) (UniProt P08659); assay: Primary firefly luciferase (FLuc) qHTS assay for identification of artifact compounds. (AID 1845220); also: nearly all actives have a fitted effect of over 60% in size
# How it was run: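 In this counter-screen for luciferase artifacts, test compounds met substrate (10 uM each luciferin and ATP) before 10 nM enzyme started the reaction. Light output was measured 5 min later.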
# [4] = Primary fluorescence-based thiol-reactive (MSTI) qHTS assay for identification of artifact compounds. (AID 1845221); also: nearly all actives have a fitted effect of over 65% in size; also: potency is read from the fitted curve at half-maximal effect;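 as to activity change, negative = thiol reactive: series mostly up to about 54 µM; thiol-reactive compounds lower the probe fluorescence signal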
# How it was run: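 Thiol-reactive compounds detected by quenching of 4 uM MSTI fluorescence (525/598 nm) after 1 h room-temperature dark incubation in PBS pH 7.4, 2% DMSO. qHTS titration; percent inhibition Hill-fitted against Acetyl-MSTI/MSTI controls.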
# [5] = tested on: Nanoluciferase (engineered Oplophorus gracilirostris luciferase); assay: Primary Nanoluciferase (NLuc) qHTS assay for identification of artifact compounds. (AID 1845222);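 also: NLuc secreted into diluted conditioned medium of S16 cells; series mostly up to about 54 µM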
# How it was run: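 Using secreted nanoluciferase in S16 culture medium (0.22 um filtered, 1:55 dilution), compounds were preincubated 15 min at RT. Signal was generated with Nano-Glo reagent (1:100) over 5 min.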
# [6] = Primary redox qHTS assay for identification of artifact compounds. (AID 1845223)
# How it was run: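 Amplex Red (25 uM) and HRP (250 mU/mL) in HBSS, with compounds for 15 min, then 250 uM DTT for 30 min, room temperature, dark. Fluorescence 525/598 nm read; normalized to DMSO and 10 uM DA3003; Hill fit.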
# Glutathione peroxidase 1 (Homo sapiens), sequence (P07203 whole entry, looked up): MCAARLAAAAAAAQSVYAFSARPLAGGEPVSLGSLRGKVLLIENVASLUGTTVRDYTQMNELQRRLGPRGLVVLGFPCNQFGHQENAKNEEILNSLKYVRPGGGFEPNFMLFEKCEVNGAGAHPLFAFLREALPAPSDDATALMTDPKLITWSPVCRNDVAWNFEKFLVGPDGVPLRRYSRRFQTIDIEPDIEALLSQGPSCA
# Phospholipid hydroperoxide glutathione peroxidase GPX4 (Homo sapiens), sequence (P36969 whole entry, looked up): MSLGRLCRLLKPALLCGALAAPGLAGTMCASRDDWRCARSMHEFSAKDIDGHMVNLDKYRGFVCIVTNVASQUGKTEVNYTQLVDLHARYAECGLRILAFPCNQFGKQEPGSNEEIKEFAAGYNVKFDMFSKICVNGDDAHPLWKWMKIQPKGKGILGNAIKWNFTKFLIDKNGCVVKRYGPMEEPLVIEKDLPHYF
Compound,Potency [1],Potency [2],Potency [3],Potency [4],Potency [5],Potency [6],outcome [1],outcome [2],outcome [3],"activity change, negative = thiol reactive [4]","activity, negative = inhibition [5]",redox activity (% of DA3003) [6]
C=C(C)[C@@H]1CC[C@](C)(O)[C@@H](OC(=O)c2ccccc2)C1,inactive,inactive,inactive,inactive,inactive,inactive,,,,,,
CC(C)C1(O[C@@H]2O[C@H](CO)[C@@H](O)[C@H](O)[C@H]2O)CC=C(CO)CC1 (stereo not given in full),inactive,inactive,inactive,11.7 µM (active),inactive,inactive,,,,,,
CC(C)C1=CC2=CCC3[C@](C)(CCC[C@@]3(C)C(=O)O)C2CC1=O (stereo not given in full),inactive,inactive,inactive,inactive,inactive,inactive,,,,,,
Clc1ccc(CN[C@H]2CCN(c3ncc(Br)cn3)C2)c(Cl)c1,inactive,inactive,inactive,inactive,inactive,inactive,,,,,,
CC1(C)C(=O)N2c3ccccc3[C@]3(CC(n4cnc5ccccc5c4=O)C(=O)O3)[C@H]2N1O (stereo not given in full),inactive,inactive,inactive,inactive,inactive,inactive,,,,,,
CC1=C2C(=O)O[C@@H](c3ccoc3)[C@]2(C)CCC1,inactive,inactive,inactive,inactive,inactive,inactive,,,,,,
CC1(C)CC[C@]2(C(=O)O)CC[C@]3(C)C(=CCC4[C@@]5(C)CCC(O[C@@H]6OC[C@H](O)[C@H](O)[C@H]6O[C@@H]6O[C@H](CO)[C@@H](O)[C@H](O)[C@H]6O)[C@@](C)(CO)C5CC[C@]43C)[C@@H]2C1 (stereo not given in full),inactive,inactive,inactive,inactive,inactive,inactive,,,,,,
COC(=O)[C@]12C(=O)C(C)=C(O)[C@@]1(C)C(C)=CC1[C@@]34CC[C@@H](OC(C)=O)C(C)(C)C3[C@H](C[C@]12C)OC4=O (stereo not given in full),inactive,inactive,inactive,inactive,inactive,inactive,,,,,,
C=CC(C)(O)CC/C=C(\C)C(=O)OCC1OC(OC2CCC3(C)C(CCC4(C)C3CC=C3C5CC(C)(C)C(O)CC5(C(=O)O)CCC34C)C2(C)C)C(O)C(OC2OC(CO)C(O)C(OC3OC(CO)C(O)C(OC4OC(COC5OC(CO)C(O)C(O)C5O)C(O)C(O)C4O)C3O)C2O)C1O (stereo not given),,,,,,,inactive [at 9.52 µM],inactive [at 9.73 µM],inactive [at 11.6 µM],67.6% [at 11.5 µM],4.87% [at 11.6 µM],18.5% [at 11.5 µM]
C=C1[C@H]2CC[C@]3(O)[C@@](CC[C@@H]4[C@](C)(C(=O)O)CCC[C@]43C)(C2)[C@H]1OC(=O)/C(C)=C\C,inactive,inactive,inactive,inactive,inactive,inactive,,,,,,
COC1CC(=O)C23C(=O)NC(CC(C)C)C2C(C)C(C)=CC3/C=C(\C)CCC1O (stereo not given),inactive,inactive,inactive,inactive,inactive,inactive,,,,,,
C[C@@H]1O[C@@H](O[C@H]2[C@H](O[C@H]3[C@H](O[C@H]4CC[C@@]5(CO)C(CC[C@]6(C)C5CC=C5C7CC(C)(C)C[C@@H](O)[C@]7(C)CC[C@]56C)C4(C)C)O[C@H](C(=O)O)[C@@H](O)[C@@H]3O)OC[C@@H](O)[C@@H]2O)[C@H](O)[C@H](O)[C@H]1O (stereo not given in full),inactive,inactive,,,,,,,inactive [at 11.6 µM],150% [at 11.5 µM],-0.0839% [at 11.6 µM],0.809% [at 11.5 µM]
C=C1CC[C@@H]2[C@](C)(CC[C@H](O)[C@@]2(C)CCC=C(C)C)[C@@H]1Cc1c[nH]c2ccccc12,inactive,inactive,inactive,inactive,inactive,inactive,,,,,,
COc1cc(/C=C/C(=O)OC2[C@H](O)CC(O)(C(=O)O)C[C@H]2O)ccc1O (stereo not given in full),inactive,inactive,inactive,inactive,inactive,inactive,,,,,,
CC(CO[C@@H]1O[C@H](COC(=O)/C=C/c2ccc(O)c(O)c2)[C@@H](O)[C@H](O)[C@H]1O)C1(O)COC(=O)C1 (stereo not given in full),inactive,inactive,inactive,1.84 µM (active),inactive,inactive,,,,,,
CC(C)=CCC[C@](C)(O[C@@H]1O[C@H](CO[C@@H]2OC[C@@H](O)[C@H](O)[C@H]2O)[C@@H](O)[C@H](O)[C@H]1O)[C@H]1CC[C@]2(C)[C@@H]1[C@H](O)C[C@@H]1[C@@]3(C)CC[C@H](O[C@@H]4O[C@H](CO)[C@@H](O)[C@H](O)[C@H]4O[C@@H]4O[C@H](CO)[C@@H](O)[C@H](O)[C@H]4O)C(C)(C)[C@@H]3CC[C@]12C,inactive,inactive,inactive,inactive,inactive,inactive,,,,,,
COc1cc(/C=C/C(=O)OC(C)(C)C(OC2OC(CO)C(O)C(O)C2O)C(=O)OCc2ccc(OC3OC(CO)C(O)C(O)C3O)cc2)ccc1O (stereo not given),inactive,inactive,inactive,inactive,inactive,inactive,,,,,,
CC1(C)O[C@]23C[C@H]1C[C@H](OC(=O)c1ccoc1)[C@]2(C)[C@@H](OC(=O)c1ccoc1)CCC3(C)O (stereo not given in full),inactive,inactive,inactive,inactive,inactive,inactive,,,,,,
CC(O)C(O)/C=C/C=C/C(=O)O[C@@H]1C=C2COC(=O)[C@]2(O)[C@@]2(C)CCCC(C)(C)C12 (stereo not given in full),inactive,inactive,inactive,inactive,inactive,inactive,,,,,,
C=CC1C(O[C@@H]2O[C@H](CO)[C@@H](O)[C@H](O)[C@H]2O)OC=C(C(=O)OC)C1Cc1nccc2c1[nH]c1ccccc12 (stereo not given in full),inactive,inactive,inactive,inactive,inactive,inactive,,,,,,
